Ten compounds from PubChem BioAssay (Tox21) can be followed below.

Inconclusive results are not listed. Values without a mark were called inactive. The source made the active and inactive calls. Unless noted, calls come from the whole dose curve; as a rule, active = well fitted curve in the direction sought with a large enough effect in the repeat runs; inconclusive = weak or mixed curves; inactive = no such curve, though single readings can be large; an effect the other way counts as inactive or inconclusive.

Test [1] is described as follows: qHTS assay to identify aromatase inhibitors - cell viability counter screen (AID 743084).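 Note: cells stimulated with testosterone during compound exposure; nearly all actives have a fitted effect of over 55% in size.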 On the technique in general: Quantitative high-throughput screening tests each substance at several concentrations.
For test [2], the target named is Aryl hydrocarbon receptor (Homo sapiens) (UniProt P35869). The experiment in a line: qHTS assay to identify small molecule that activate the aryl hydrocarbon receptor (AhR) signaling pathway (AID 743085).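 Note: HG2L7.5c1 human HepG2 liver cells with stably integrated DRE-driven firefly reporter; series mostly up to about 70 µM; nearly all actives have a fitted effect of over 15% in size.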 The method in brief: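 Luminescence (ONE-Glo) from a dioxin-responsive-element luciferase reporter in HG2L7.5c1 HepG2 cells after 24 hr compound exposure at 37C; viability measured by CellTiter-Fluor fluorescence beforehand.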
Aryl hydrocarbon receptor (Homo sapiens), sequence (P35869 whole entry, looked up): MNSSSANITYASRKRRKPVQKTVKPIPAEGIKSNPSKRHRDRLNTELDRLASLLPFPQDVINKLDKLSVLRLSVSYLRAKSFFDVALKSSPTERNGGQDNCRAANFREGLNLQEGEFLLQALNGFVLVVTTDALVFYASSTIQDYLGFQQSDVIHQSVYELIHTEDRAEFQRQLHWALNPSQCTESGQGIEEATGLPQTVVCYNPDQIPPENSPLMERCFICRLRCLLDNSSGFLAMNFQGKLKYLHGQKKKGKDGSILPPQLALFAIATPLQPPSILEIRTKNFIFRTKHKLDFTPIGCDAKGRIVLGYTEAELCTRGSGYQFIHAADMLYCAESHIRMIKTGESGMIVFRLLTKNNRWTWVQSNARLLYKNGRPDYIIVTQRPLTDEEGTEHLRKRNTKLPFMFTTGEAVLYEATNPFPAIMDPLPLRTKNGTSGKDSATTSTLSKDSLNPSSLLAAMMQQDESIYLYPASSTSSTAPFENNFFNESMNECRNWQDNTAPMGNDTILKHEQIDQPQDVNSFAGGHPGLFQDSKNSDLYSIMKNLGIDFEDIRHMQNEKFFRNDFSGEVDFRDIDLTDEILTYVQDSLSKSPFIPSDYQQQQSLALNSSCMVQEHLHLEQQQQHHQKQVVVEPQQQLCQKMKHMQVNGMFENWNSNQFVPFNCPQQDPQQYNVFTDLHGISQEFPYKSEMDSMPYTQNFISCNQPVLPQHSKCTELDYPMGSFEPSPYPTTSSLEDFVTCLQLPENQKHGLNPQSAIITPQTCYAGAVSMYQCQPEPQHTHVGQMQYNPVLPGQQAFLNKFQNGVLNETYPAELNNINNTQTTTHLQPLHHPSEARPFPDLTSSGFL

Test [3] in a line: qHTS assay to identify small molecule that activate the aryl hydrocarbon receptor (AhR) signaling pathway - cell viability counter screen (AID 743086).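 Note: HepG2 liver cells carrying the AhR DRE luciferase reporter; series mostly up to about 70 µM; nearly all actives have a fitted effect of over 45% in size.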 Put shortly: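 HepG2-AhR-luc (HG2L7.5c1) cells, 4000/well, were preincubated 5 h at 37C, exposed to compound in qHTS format for 24 hr at 37C, then given CellTiter-Fluor for 30 min; viability was read as fluorescence in the reporter wells.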

In test [4] the target is Peroxisome proliferator-activated receptor gamma (Homo sapiens) (UniProt P37231). The experiment in a line: qHTS assay to identify small molecule agonists of the peroxisome proliferator-activated receptor gamma (PPARg) signaling pathway (AID 743094; active = well fitted activation curve with a large enough effect in the signal ratio in the repeat runs, not every such curve was filed as active; the % refers to the signal ratio). The method in brief: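 Following 5 h plating at 37C, PPARg-bla HEK293H cells receive compound or DMSO for 17 h; fluorescence intensity is recorded after LiveBLAzer B/G loading for 1 h at room temperature.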
Peroxisome proliferator-activated receptor gamma (Homo sapiens), sequence (P37231 whole entry, looked up): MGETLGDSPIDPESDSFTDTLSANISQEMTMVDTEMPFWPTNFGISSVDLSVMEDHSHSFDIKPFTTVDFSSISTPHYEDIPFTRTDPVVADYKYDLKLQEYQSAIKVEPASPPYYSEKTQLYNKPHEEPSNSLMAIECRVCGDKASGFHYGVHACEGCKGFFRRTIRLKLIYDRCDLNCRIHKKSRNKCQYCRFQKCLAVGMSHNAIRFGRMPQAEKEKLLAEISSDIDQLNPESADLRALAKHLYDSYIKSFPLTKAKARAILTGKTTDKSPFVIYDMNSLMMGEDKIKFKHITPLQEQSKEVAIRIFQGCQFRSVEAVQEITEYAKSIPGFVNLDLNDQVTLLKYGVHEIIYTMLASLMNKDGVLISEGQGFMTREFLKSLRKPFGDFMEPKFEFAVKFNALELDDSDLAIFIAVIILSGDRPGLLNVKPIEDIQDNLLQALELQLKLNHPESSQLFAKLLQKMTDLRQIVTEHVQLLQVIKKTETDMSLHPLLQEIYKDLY

The nature of test [5]: qHTS assay to identify small molecule antagonists of the peroxisome proliferator-activated receptor gamma (PPARg) signaling pathway - cell viability counter screen (AID 743194). Note: nearly all actives have a fitted effect of over 55% in size. Note: potency is the fitted concentration of half-maximal effect. The note with it: Potency: co-treated with 50 nM rosiglitazone. Put shortly:
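PPARg-UAS-bla HEK293H cells were plated, rested 5 h at 37 C, then treated with compounds plus rosiglitazone (50 nM final) for 17 h at 37 C; viability was then read by CellTiter-Glo luminescence after 30 min at room temperature.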

The nature of test [6]: qHTS assay for small molecule agonists of the antioxidant response element (ARE) signaling pathway - cell viability counter screen (AID 743203; calls by dose curve; note: nearly all actives have a fitted effect of over 55% in size; note: potency is the fitted concentration of half-maximal effect). Put shortly: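 Compounds in DMSO were pinned onto ARE-bla HepG2 cells plated 5 hrs earlier at 2,000 cells/well. Sixteen hours later at 37C/5% CO2, CellTiter-Glo was added and luminescence measured after 30 min at room temperature.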

Test [7] in a line: qHTS assay for small molecule activators of the heat shock response signaling pathway - cell viability counter screen (AID 743209). Note: nearly all actives have a fitted effect of over 50% in size. Note: potency is the fitted concentration of half-maximal effect. Put shortly:
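Counter screen for cytotoxicity in HeLa HSE-bla reporter cells. Treatment was 5 h at 37 C; viability was detected by luminescent ATP assay (CellTiter-Glo) in the same wells as the beta-lactamase read.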

The nature of test [8]: qHTS assay for small molecule activators of the heat shock response signaling pathway (AID 743210; active = well fitted activation curve with a large enough effect in the signal ratio in the repeat runs, with a control signal flat, not every such curve was filed as active; the % refers to the signal ratio; note: series mostly up to about 63 µM). Put shortly:
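HSE-bla HeLa cells (beta-lactamase reporter under heat shock response elements) were exposed to compounds for 5 h at 37 C, then loaded with LiveBLAzer B/G FRET substrate for 2.5 h at room temperature before fluorescence reading.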

A short description of test [9]: qHTS assay to identify small molecule agonists of the peroxisome proliferator-activated receptor delta (PPARd) signaling pathway - cell viability counter screen (AID 743211). Note: nearly all actives have a fitted effect of over 55% in size. Note: potency is the fitted concentration of half-maximal effect. The method in brief: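 Viability was measured as CellTiter-Glo luminescence (30 min, room temperature) in the same wells as the beta-lactamase readout. GeneBLAzer PPARd UAS-bla HEK293H cells received compound after 5 h plating and were incubated 17 h at 37 C.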

For test [10], the target named is Peroxisome proliferator-activated receptor delta (Homo sapiens) (UniProt Q03181). The experiment in a line: qHTS assay to identify small molecule agonists of the peroxisome proliferator-activated receptor delta (PPARd) signaling pathway (AID 743212; calls by dose curve). The method in brief: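 GeneBLAzer PPARd UAS-bla HEK293H cells (beta-lactamase reporter under UAS control), plated and rested 5 h at 37 C, then exposed to compounds in DMSO at 37 C; LiveBLAzer B/G FRET substrate added, 2 h room temperature, fluorescence read.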
Peroxisome proliferator-activated receptor delta (Homo sapiens), sequence (Q03181 whole entry, looked up): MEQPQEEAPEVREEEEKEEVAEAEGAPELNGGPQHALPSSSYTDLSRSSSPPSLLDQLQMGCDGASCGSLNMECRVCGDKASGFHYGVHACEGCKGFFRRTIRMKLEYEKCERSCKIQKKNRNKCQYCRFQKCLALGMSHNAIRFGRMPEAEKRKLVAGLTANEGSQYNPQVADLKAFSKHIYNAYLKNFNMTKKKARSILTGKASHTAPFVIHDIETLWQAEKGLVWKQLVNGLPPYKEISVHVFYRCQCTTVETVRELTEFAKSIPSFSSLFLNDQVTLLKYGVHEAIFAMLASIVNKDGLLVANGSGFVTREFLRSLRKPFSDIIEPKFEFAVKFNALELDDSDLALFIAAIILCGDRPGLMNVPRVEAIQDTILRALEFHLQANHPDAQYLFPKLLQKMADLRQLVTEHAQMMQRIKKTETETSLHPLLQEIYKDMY

Test [11] can be described thus: qHTS assay to identify small molecule antagonists of the peroxisome proliferator-activated receptor delta (PPARd) signaling pathway - cell viability counter screen (AID 743213). Note: nearly all actives have a fitted effect of over 50% in size. The method in brief: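 Agonist-stimulated (L165041, 300 nM final) HEK293H PPARd UAS-bla cells are exposed to compounds for 17 h at 37 C, and ATP-based luminescence (CellTiter-Glo) from the same wells reports cytotoxicity.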

Test [12] has as its target Peroxisome proliferator-activated receptor delta (Homo sapiens) (UniProt Q03181). In words: qHTS assay to identify small molecule antagonists of the peroxisome proliferator-activated receptor delta (PPARd) signaling pathway (AID 743215; active = well fitted inhibition curve with a large enough effect in the signal ratio in the repeat runs, not every such curve was filed as active; the % refers to the signal ratio; note: series mostly up to about 62 µM). The method in brief:
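With L165041 present at 300 nM final, compounds were incubated 17 h at 37 C on PPARd UAS-bla HEK293H cells. A FRET-based beta-lactamase substrate was then applied for 2 h at room temperature and fluorescence intensity recorded.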

Test [13] in a line: qHTS assay to identify small molecule antagonists of the farnesoid-X-receptor (FXR) signaling pathway - cell viability counter screen (AID 743221; active = well fitted cell-killing curve with a large enough effect in the repeat runs, not every such curve was filed as active; note: nearly all actives have a fitted effect of over 50% in size; note: potency is the fitted concentration of half-maximal effect). Put shortly:
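Cytotoxicity counter screen run in the FXR-bla reporter wells: HEK 293T cells exposed to compound with 50 uM (final) chenodeoxycholic acid for 16 h, 37 C, then viability measured by CellTiter-Glo luminescence after 30 min, room temperature.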

The target of test [14] is Vitamin D3 receptor (Homo sapiens) (UniProt P11473). In words: qHTS assay to identify small molecule agonists of the vitamin D receptor (VDR) signaling pathway (AID 743222; calls by dose curve). Put shortly: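 VDR-bla cells were seeded, left 4 h, treated with compounds in DMSO for 16 h, incubated 2 h at RT with B/G FRET substrate, and read for fluorescence.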
Vitamin D3 receptor (Homo sapiens), sequence (P11473 whole entry, looked up): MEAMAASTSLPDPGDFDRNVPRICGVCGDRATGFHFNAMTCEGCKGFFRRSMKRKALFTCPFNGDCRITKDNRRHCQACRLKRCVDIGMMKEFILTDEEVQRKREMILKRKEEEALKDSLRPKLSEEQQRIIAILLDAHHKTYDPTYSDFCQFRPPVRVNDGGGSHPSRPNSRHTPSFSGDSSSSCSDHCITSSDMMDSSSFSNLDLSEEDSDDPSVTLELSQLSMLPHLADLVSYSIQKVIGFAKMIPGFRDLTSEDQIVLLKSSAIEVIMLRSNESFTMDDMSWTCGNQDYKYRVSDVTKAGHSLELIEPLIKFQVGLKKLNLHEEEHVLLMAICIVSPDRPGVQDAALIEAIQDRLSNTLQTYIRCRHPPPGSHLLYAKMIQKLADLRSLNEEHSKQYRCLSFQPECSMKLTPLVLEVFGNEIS
A short description of test [15]: qHTS assay for small molecule agonists of the antioxidant response element (ARE) signaling pathway (AID 743202; active = well fitted activation curve with a large enough effect in the signal ratio in the repeat runs, not every such curve was filed as active; the % refers to the signal ratio; note: potency is the fitted concentration of half-maximal effect). The method in brief:
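Read-out: LiveBLAzer B/G FRET substrate fluorescence after 2 h at room temperature, following 16 h compound treatment at 37 C of HepG2 cells carrying an ARE-driven beta-lactamase reporter.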

The target of test [16] is Bile acid receptor (Homo sapiens) (UniProt Q96RI1). In words: qHTS assay to identify small molecule antagonists of the farnesoid-X-receptor (FXR) signaling pathway (AID 743217; active = well fitted inhibition curve with a large enough effect in the signal ratio in the repeat runs, not every such curve was filed as active; the % refers to the signal ratio). The method in brief: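 In this cell-based antagonist screen, inhibition of CDCA-driven (50 uM final) UAS-beta-lactamase expression in HEK 293T cells was measured by FRET fluorescence following 16 h compound exposure at 37 °C.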
Bile acid receptor (Homo sapiens), sequence (Q96RI1 whole entry, looked up): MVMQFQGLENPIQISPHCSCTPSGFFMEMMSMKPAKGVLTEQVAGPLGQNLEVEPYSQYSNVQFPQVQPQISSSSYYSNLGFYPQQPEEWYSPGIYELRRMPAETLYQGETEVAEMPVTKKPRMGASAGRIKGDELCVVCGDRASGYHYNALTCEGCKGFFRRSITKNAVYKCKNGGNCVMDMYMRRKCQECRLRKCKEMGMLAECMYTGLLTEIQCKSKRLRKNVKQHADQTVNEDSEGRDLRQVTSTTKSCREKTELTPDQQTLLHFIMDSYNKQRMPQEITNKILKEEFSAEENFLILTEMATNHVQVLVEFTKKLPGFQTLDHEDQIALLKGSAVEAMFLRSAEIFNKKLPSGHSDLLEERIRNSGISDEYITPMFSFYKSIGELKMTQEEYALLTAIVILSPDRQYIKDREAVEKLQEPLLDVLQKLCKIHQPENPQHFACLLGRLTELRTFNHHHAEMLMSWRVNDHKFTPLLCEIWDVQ

Test [17] shares this target. The experiment in a line: qHTS assay to identify small molecule agonists of the farnesoid-X-receptor (FXR) signaling pathway (AID 743220; active = well fitted activation curve with a large enough effect in the signal ratio in the repeat runs, not every such curve was filed as active; the % refers to the signal ratio). Put shortly:
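Beta-lactamase reporter under UAS control in GeneBLAzer FXR HEK 293T cells (5000/well) measured with LiveBLAzer FRET substrate after 2 h at room temperature. Compound exposure lasted 16 h at 37C.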

The target of test [18] is Vitamin D3 receptor (Homo sapiens) (UniProt P11473). The experiment in a line: qHTS assay to identify small molecule antagonists of the vitamin D receptor (VDR) signaling pathway (AID 743223; active = well fitted inhibition curve with a large enough effect in the signal ratio in the repeat runs, not every such curve was filed as active; the % refers to the signal ratio). Put shortly:
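Antagonist mode: compound added to VDR-bla cells alongside agonist 1alpha,25-dihydroxyvitamin D3 (3 nM final), incubation 16 h at 37C. Read-out is LiveBLAzer FRET fluorescence, 2 h at room temperature.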

Test [19] can be described thus: qHTS assay to identify small molecule agonists of the farnesoid-X-receptor (FXR) signaling pathway - cell viability counter screen (AID 743218). Note: nearly all actives have a fitted effect of over 45% in size. Note: potency is the fitted concentration of half-maximal effect. Put shortly:
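After 16 h at 37 C with test compounds, FXR-bla HEK 293T cells were given LiveBLAzer B/G substrate for 2 h at RT and then CellTiter-Glo; luminescence was taken after 30 min.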

In test [20] the target is Peroxisome proliferator-activated receptor gamma (Homo sapiens) (UniProt P37231). The experiment in a line: qHTS assay to identify small molecule antagonists of the peroxisome proliferator-activated receptor gamma (PPARg) signaling pathway (AID 743191; calls by dose curve; note: series mostly up to about 63 µM; nearly all actives have a fitted effect of over 30% in size). The method in brief:
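GeneBLAzer PPARg UAS-bla HEK293H cells carrying a UAS-driven beta-lactamase reporter were plated at 3000 cells/well, preincubated 5 h at 37C, then given compound for 17 h at 37C; LiveBLAzer B/G FRET substrate was read after 1 h at room temperature.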

Regarding `CC(=O)[C@H]1CC[C@H]2[C@@H]3CC[C@H]4C[C@](C)(O)CC[C@]4(C)[C@H]3CC[C@]12C`, the Potency entry in [1], in test [2], in test [3], in test [4], in test [5] and in [6] was “inactive” each time. Also, the Potency entry in [7], in test [9], in [11], in test [12] and in test [13] was “inactive” in each case. For the same compound, the result in test [8] and in test [10] was inactive.

As for `O=Cc1ccc(Cl)cc1Cl`, the Potency result in test [1], in [2], in test [3], in test [4], in [5] and in test [6] was “inactive” each time. Also, the Potency result in test [7], in test [9], in test [11] and in test [12] was “inactive” each time. The compound was classed as inactive in test [8], in [10] and in [14].

For `c1ccoc1`, the Potency entry in test [1], in [2], in test [3], in test [4], in test [5] and in test [15] was “inactive” in each case. Also, the Potency entry in [6], in [7], in test [9], in [11], in test [12] and in test [16] was “inactive” in each case. In addition, the Potency entry in test [13] was “inactive”. For the same compound, the call in [8], in test [10], in [17], in test [14] and in test [18] was inactive.

Regarding `NS(=O)(=O)C(F)(F)C(F)(F)C(F)(F)C(F)(F)C(F)(F)C(F)(F)C(F)(F)C(F)(F)F`, the Potency result in test [1], in [2], in test [3], in test [4] and in test [11] was “inactive” throughout. For the same compound, the Potency in [5] is 43.6 µM (active); in test [6], 68.6 µM (active); in test [7], 49 µM (active); in test [19], 54.9 µM (active); in test [13], 27.5 µM (active).

On to `CCOC(=O)[C@]1(c2ccccc2)Oc2ccccc2[C@@H]1N`, for which the Potency result in [1], in test [2], in [3], in test [20], in [5] and in test [7] was “inactive” each time. In addition, the Potency result in test [19] and in [13] was “inactive” each time. Moreover, the outcome in [8], in test [10] and in test [14] was inactive. Moreover, in test [9], the Potency is 54.9 µM (active).

Take `II`: the Potency result in test [1], in test [2], in test [3], in test [4], in [5] and in test [6] was “inactive” each time. The Potency result in test [7], in test [9], in test [11], in test [12], in test [19] and in test [13] was “inactive” throughout. Besides, the outcome in test [8], in test [10], in [14] and in [18] was inactive.

With `C=CC(C)=O`, the Potency result in [1], in test [2], in test [3], in test [4], in test [5] and in [6] was “inactive” throughout. The Potency result in test [7], in test [9], in test [11], in test [12], in [16] and in test [19] was “inactive” each time. The Potency entry in test [13] was “inactive”. The compound was called inactive in [8], in [10] and in test [17].

Consider `O=C(CBr)OCc1ccccc1`, for which the Potency entry in [1], in test [2], in test [3], in test [4], in [5] and in [15] was “inactive” throughout. The Potency result in test [6], in [7], in test [9], in test [11], in test [12] and in test [16] was “inactive” throughout. The Potency entry in test [19] and in test [13] was “inactive” in each case. The outcome in test [8], in test [10], in test [17], in test [14] and in test [18] was inactive.

Consider `Cc1cc(=O)[nH]o1`, for which the Potency entry in test [1], in [2], in [3], in test [4], in test [5] and in test [15] was “inactive” in each case. For the same compound, the Potency entry in test [6], in [7], in [9], in [11], in test [12] and in test [13] was “inactive” throughout. Further, the outcome in test [8] and in test [10] was inactive.

With `CC[C@H]1C[C@H]2[C@@H]3CCC4=CC(=O)CC[C@@H]4[C@H]3CC[C@]2(C)[C@H]1O`, the Potency result in test [1], in [2], in test [3], in test [4], in test [5] and in test [6] was “inactive” throughout. For the same compound, the Potency entry in test [7], in test [11] and in [13] was “inactive” throughout. The Potency in test [15] is 29.8 µM (active). The call in test [8], in [10] and in test [18] was inactive.
